According to PubChem BioAssay AID1159580 (chemical genetic matrix, 2015):
In all, about 5,500 compounds went through this assay and about 2,000 (36%) were called active. Roughly 18% stayed inconclusive and do not appear here. Rule as the data show it: active = normalized growth mostly below about 0.91 (no sharp cut-off); inconclusive = no clear call, values can overlap the other calls; inactive = mostly above about 0.92. Some of the results follow.

Experiment: chemical genetic growth profiling, strain panel (AID 1159580);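 also: tested at 20 µM; growth read once vehicle control cultures reached saturation at 30 °C; 1 = growth at the plate median or of vehicle wells; lower values mean less growth of the strain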
Conditions: growth OD

Measured: normalized growth

CC1NC(=O)NC1=O (stereo unspecified)
inactive: S. cerevisiae deletion strains, locus YAL013W, strain DEP1, active compounds read low 0.968 | S. cerevisiae deletion strains, locus YBR021W, strain FUR4, active compounds read low 1.01 | S. cerevisiae deletion strains, locus YBR229C, strain ROT2, active compounds read low 0.996 | S. cerevisiae deletion strains, locus YCL029C, strain bik1, active compounds read low 1.01 | S. cerevisiae deletion strains, locus YDL035C, strain GPR1, active compounds read low 0.987 | S. cerevisiae deletion strains, locus YDL074C, strain BRE1, active compounds read low 1 | S. cerevisiae deletion strains, locus YDL101C, strain DUN1, active compounds read low 1 | S. cerevisiae deletion strains, locus YDL134C, strain PPH21, active compounds read low 1.01 | S. cerevisiae deletion strains, locus YDL185W, strain tfp1, active compounds read low 1.01 | S. cerevisiae deletion strains, locus YDL192W, strain arf1, active compounds read low 1.01 | S. cerevisiae deletion strains, locus YDR101C, strain arx1, active compounds read low 1 | S. cerevisiae deletion strains, locus YDR150W, strain NUM1, active compounds read low 1.02 | S. cerevisiae deletion strains, locus YDR162C, strain NBP2, active compounds read low 1 | S. cerevisiae deletion strains, locus YDR318W, strain mcm21, active compounds read low 1.02 | S. cerevisiae deletion strains, locus YDR388W, active compounds read low 1.01 | S. cerevisiae deletion strains, locus YDR502C, strain sam2, active compounds read low 1.01 | S. cerevisiae deletion strains, locus YEL061C, strain CIN8, active compounds read low 0.997 | S. cerevisiae deletion strains, locus YER110C, active compounds read low 1.01 | S. cerevisiae deletion strains, locus YER155C, strain BEM2, active compounds read low 0.995 | S. cerevisiae deletion strains, locus YER167W, strain BCK2, active compounds read low 0.998 | S. cerevisiae deletion strains, locus YGL078C, strain dbp3, active compounds read low 1.01 | S. cerevisiae deletion strains, locus YGL086W, strain mad1, active compounds read low 1.02 | S. cerevisiae deletion strains, locus YGL248W, strain PDE1, active compounds read low 1.01 | S. cerevisiae deletion strains, locus YGR078C, strain PAC10, active compounds read low 1.01 | S. cerevisiae deletion strains, locus YGR135W, strain pre9, active compounds read low 1.01 | S. cerevisiae deletion strains, locus YGR229C, strain SMI1, active compounds read low 0.986 | S. cerevisiae deletion strains, locus YGR252W, strain gcn5, active compounds read low 1.02 | S. cerevisiae deletion strains, locus YHR030C, strain SLT2, active compounds read low 1 | S. cerevisiae deletion strains, locus YHR079C, strain IRE1 (second series), active compounds read low 1 | S. cerevisiae deletion strains, locus YHR094C, strain hxt1, active compounds read low 1.01 | S. cerevisiae deletion strains, locus YHR129C, strain ARP1, active compounds read low 0.999 | S. cerevisiae deletion strains, locus YHR200W, strain rpn10, active compounds read low 1.01 | S. cerevisiae deletion strains, locus YIL066C, strain RNR3, active compounds read low 0.99 | S. cerevisiae deletion strains, locus YIL073C, strain SPO22, active compounds read low 1.07 | S. cerevisiae deletion strains, locus YIL125W, strain kgd1, active compounds read low 1.02 | S. cerevisiae deletion strains, locus YIR030C, strain dcg1, active compounds read low 1 | S. cerevisiae deletion strains, locus YJL095W, strain BCK1, active compounds read low 0.986 | S. cerevisiae deletion strains, locus YJL134W, strain LCB3, active compounds read low 0.994 | S. cerevisiae deletion strains, locus YJL168C, strain set2, active compounds read low 1 | S. cerevisiae deletion strains, locus YJL187C, strain SWE1 (second series), active compounds read low 0.999 | S. cerevisiae deletion strains, locus YJR043C, strain POL32, active compounds read low 1.01 | S. cerevisiae deletion strains, locus YJR075W, strain HOC1, active compounds read low 0.993 | S. cerevisiae deletion strains, locus YKL009W, strain mrt4, active compounds read low 1.03 | S. cerevisiae deletion strains, locus YKL068W, active compounds read low 1.01 | S. cerevisiae deletion strains, locus YKL085W, strain MDH1 (second series), active compounds read low 1 | S. cerevisiae deletion strains, locus YKL085W, strain MDH1, active compounds read low 1 | S. cerevisiae deletion strains, locus YKL190W, strain CNB1, active compounds read low 1 | S. cerevisiae deletion strains, locus YKR001C, strain vps1, active compounds read low 1.02 | S. cerevisiae deletion strains, locus YLR039C, strain RIC1, active compounds read low 1.02 | S. cerevisiae deletion strains, locus YLR058C, strain SHM2, active compounds read low 1 | S. cerevisiae deletion strains, locus YLR102C, strain apc9, active compounds read low 1.01 | S. cerevisiae deletion strains, locus YLR262C, strain YPT6, active compounds read low 1.02 | S. cerevisiae deletion strains, locus YLR268W, strain sec22, active compounds read low 1 | S. cerevisiae deletion strains, locus YLR330W, strain CHS5, active compounds read low 1 | S. cerevisiae deletion strains, locus YLR342W, strain FKS1 (second series), active compounds read low 1 | S. cerevisiae deletion strains, locus YLR371W, strain rom2, active compounds read low 1.01 | S. cerevisiae deletion strains, locus YLR418C, strain cdc73, active compounds read low 1.01 | S. cerevisiae deletion strains, locus YML016C, strain PPZ1, active compounds read low 1 | S. cerevisiae deletion strains, locus YML032C, strain rad52, active compounds read low 1.02 | S. cerevisiae deletion strains, locus YML124C, strain tub3, active compounds read low 1.01 | S. cerevisiae deletion strains, locus YMR078C, strain ctf18, active compounds read low 1.01 | S. cerevisiae deletion strains, locus YMR223W, strain ubp8, active compounds read low 1.01 | S. cerevisiae deletion strains, locus YMR263W, strain SAP30, active compounds read low 0.994 | S. cerevisiae deletion strains, locus YMR307W, strain GAS1, active compounds read low 0.983 | S. cerevisiae deletion strains, locus YNL067W, strain RPL9B, active compounds read low 1 | S. cerevisiae deletion strains, locus YNL128W, strain TEP1, active compounds read low 0.975 | S. cerevisiae deletion strains, locus YNL153C, strain GIM3, active compounds read low 1.01 | S. cerevisiae deletion strains, locus YNL233W, strain BNI4, active compounds read low 1 | S. cerevisiae deletion strains, locus YNL250W, strain rad50, active compounds read low 1.01 | S. cerevisiae deletion strains, locus YNL271C, strain bni1, active compounds read low 1 | S. cerevisiae deletion strains, locus YNL298W, strain CLA4, active compounds read low 1.02 | S. cerevisiae deletion strains, locus YNL307C, strain MCK1, active compounds read low 1.02 | S. cerevisiae deletion strains, locus YNL322C, strain KRE1, active compounds read low 0.991 | S. cerevisiae deletion strains, locus YNR052C, strain pop2, active compounds read low 1 | S. cerevisiae deletion strains, locus YOL006C, strain TOP1, active compounds read low 1 | S. cerevisiae deletion strains, locus YOL012C, strain htz1 0.89 | S. cerevisiae deletion strains, locus YOL147C, strain pex11, active compounds read low 1.02 | S. cerevisiae deletion strains, locus YOR061W, strain CKA2, active compounds read low 0.998 | S. cerevisiae deletion strains, locus YOR069W, strain VPS5, active compounds read low 0.998 | S. cerevisiae deletion strains, locus YOR136W, strain idh2, active compounds read low 1.02 | S. cerevisiae deletion strains, locus YOR144C, strain elg1, active compounds read low 1.01 | S. cerevisiae deletion strains, locus YOR184W, strain ser1, active compounds read low 1.03 | S. cerevisiae deletion strains, locus YOR316C, strain cot1, active compounds read low 1 | S. cerevisiae deletion strains, locus YPL055C, strain LGE1, active compounds read low 0.986 | S. cerevisiae deletion strains, locus YPL241C, strain CIN2, active compounds read low 1 | S. cerevisiae deletion strains, locus YPR119W, strain clb2, active compounds read low 1.01 | S. cerevisiae deletion strains, locus YPR141C, strain kar3, active compounds read low 1.01 | S. cerevisiae deletion strains, locus YPR163C, strain tif3, active compounds read low 1.02 | S. cerevisiae deletion strains, locus YPR167C, strain met16, active compounds read low 1.01 | S. cerevisiae deletion strains, strain wtn01, active compounds read low 1.01 | S. cerevisiae strains, strain wild type, active compounds read low 0.98
